From PubChem BioAssay AID1159580 (chemical genetic matrix, 2015)
“And” between values parts separate entries of the source, which are not always exact repeats. Equal entries are not always repeated. The campaign covered roughly 5,500 compounds. About 2,000 (36%) were called active. About 18% were inconclusive and are not listed. Rule as the data show it: active = normalized growth mostly below about 0.91 (no sharp cut-off); inconclusive = no clear call, values can overlap the other calls; inactive = mostly above about 0.92. The list shows a part of the results.

Test: chemical genetic growth profiling, strain panel (AID 1159580);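 also: tested at 20 µM; growth read once vehicle control cultures reached saturation at 30 °C; 1 = growth at the plate median or of vehicle wells; lower values mean less growth of the strain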
Conditions: S. cerevisiae deletion strains, growth OD

Measured: normalized growth

O=C(O)/C=C/c1ccc(O)c(O)c1
inactive: locus YAL021C, strain ccr4, hits give low values 0.981 | locus YAL026C, strain drs2, hits give low values 1 | locus YAL030W, strain snc1, hits give low values 1 | locus YAL040C, strain CLN3, hits give low values 1.02 | locus YBL061C, strain skt5, hits give low values 0.996 | locus YBR009C, strain hhf1, hits give low values 0.995 | locus YBR021W, strain FUR4, hits give low values 1.01 | locus YBR023C, strain chs3, hits give low values 1 | locus YBR171W, strain sec66, hits give low values 1 | locus YBR229C, strain ROT2, hits give low values 1.01 | locus YBR231C, strain swc5, hits give low values 1 | locus YBR279W, strain paf1, hits give low values 0.995 | locus YCL011C, strain gbp2, hits give low values 1.01 | locus YCL016C, strain dcc1, hits give low values 1 | locus YCL029C, strain bik1, hits give low values 1.01 | locus YCL061C, strain MRC1 (second series), hits give low values 1.01 | locus YCL061C, strain MRC1, hits give low values 1 | locus YCL069W, strain vba3, hits give low values 1 | locus YCR088W, strain abp1, hits give low values 1 | locus YDL005C, strain med2, hits give low values 1 | locus YDL035C, strain GPR1, hits give low values 1.02 | locus YDL040C, strain nat1, hits give low values 1 | locus YDL074C, strain BRE1, hits give low values 1.05 | locus YDL101C, strain DUN1, hits give low values 1.01 | locus YDL134C, strain PPH21, hits give low values 1 | locus YDL185W, strain tfp1, hits give low values 1 | locus YDL192W, strain arf1, hits give low values 1 | locus YDR001C, strain nth1, hits give low values 1 | locus YDR069C, strain doa4, hits give low values 1.01 | locus YDR101C, strain arx1, hits give low values 1 | locus YDR137W, strain rgp1, hits give low values 0.998 | locus YDR150W, strain NUM1, hits give low values 1.01 | locus YDR159W, strain sac3, hits give low values 1 | locus YDR162C, strain NBP2, hits give low values 1 | locus YDR195W, strain ref2 0.977 | locus YDR297W, strain sur2, hits give low values 1.01 | locus YDR318W, strain mcm21, hits give low values 1 | locus YDR334W, strain swr1, hits give low values 0.993 | locus YDR335W, strain msn5, hits give low values 0.99 | locus YDR388W, hits give low values 1.01 | locus YDR392W, strain spt3, hits give low values 1.03 | locus YDR502C, strain sam2, hits give low values 0.996 | locus YEL003W, strain gim4, hits give low values 1.01 | locus YEL037C, strain rad23, hits give low values 0.991 | locus YEL061C, strain CIN8 (second series), hits give low values 1 | locus YEL061C, strain CIN8, hits give low values 1.01 | locus YER002W, strain NOP16, hits give low values 1.02 | locus YER015W, strain faa2, hits give low values 1 | locus YER016W, strain bim1, hits give low values 1.01 | locus YER110C, hits give low values 1.02 | locus YER111C, strain swi4, hits give low values 0.981 | locus YER155C, strain BEM2 (second series), hits give low values 1.03 | locus YER155C, strain BEM2, hits give low values 1 | locus YER167W, strain BCK2, hits give low values 1.02 | locus YFR010W, strain ubp6, hits give low values 1 | locus YGL078C, strain dbp3, hits give low values 0.997 | locus YGL086W, strain mad1, hits give low values 1.03 | locus YGL167C, strain pmr1, hits give low values 1 | locus YGL173C, strain kem1, hits give low values 1 | locus YGL227W, strain vid30, hits give low values 1.01 | locus YGL240W, strain doc1, hits give low values 1 | locus YGL248W, strain PDE1, hits give low values 0.999 | locus YGL253W, strain hxk2, hits give low values 1 | locus YGR078C, strain PAC10, hits give low values 1 | locus YGR135W, strain pre9, hits give low values 1.01 | locus YGR229C, strain SMI1, hits give low values 1.01 and 1.04 | locus YGR252W, strain gcn5, hits give low values 0.981 | locus YHR013C, strain ard1, hits give low values 0.993 | locus YHR027C, strain rpn1, hits give low values 0.992 | locus YHR030C, strain SLT2, hits give low values 1.01 | locus YHR079C, strain IRE1 (second series), hits give low values 1.03 | locus YHR079C, strain IRE1, hits give low values 0.993 | locus YHR094C, strain hxt1, hits give low values 1.01 | locus YHR129C, strain ARP1, hits give low values 1.02 | locus YHR142W, strain chs7, hits give low values 1.01 | locus YHR200W, strain rpn10, hits give low values 1.03 | locus YIL066C, strain RNR3, hits give low values 1.01 | locus YIL073C, strain SPO22, hits give low values 1.04 | locus YIL125W, strain kgd1, hits give low values 1.01 | locus YIR030C, strain dcg1, hits give low values 1 | locus YJL092W, strain hpr5, hits give low values 1 | locus YJL095W, strain BCK1 (second series), hits give low values 0.994 | locus YJL095W, strain BCK1, hits give low values 0.996 and 1.01 | locus YJL115W, strain asf1, hits give low values 0.991 | locus YJL129C, strain trk1, hits give low values 1 | locus YJL134W, strain LCB3, hits give low values 1.01 | locus YJL154C, strain vps35, hits give low values 0.999 | locus YJL164C, strain tpk1, hits give low values 1.01 | locus YJL166W, strain qcr8, hits give low values 1 | locus YJL168C, strain set2, hits give low values 1 | locus YJL187C, strain SWE1 (second series), hits give low values 1 | locus YJL187C, strain SWE1, hits give low values 0.998
